# Measured values from the supplement of paper PMC9477273.
# Test system: DRIVER-selected RNA biosensor (aptazyme) pool
# Test: maximum fold change of ribozyme cleavage across biosensor pool versus no-compound control; higher = stronger biosensor response (ligand inhibits cleavage)
# Settings: 10 µM
# Method: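 CleaveSeq: a pool of resynthesized hammerhead-ribozyme RNA biosensors (sTRSV scaffold with randomized loops, 1,730 sequences) was T7-transcribed at 37 °C for 15-30 min with a single compound at 10 µM. Cleaved and uncleaved products were counted by NGS, and fold change of cleavage was computed against the DMSO-only condition. The value is the maximum fold change of cleavage over all biosensors in the pool. About 255 compounds were tested individually.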
row,SMILES,maximum fold change
1,O=C(NCC(=O)N1CCOCC1)c1ccccc1,1.78
2,O=C(Cn1ncn2nc(-c3cccs3)cc2c1=O)N1CCN(c2ccccn2)CC1,3.03
3,N/C(=N\OC(=O)N1CCOCC1)c1ccccn1,2.1
4,CC1CCC(NC(=O)c2cc(C3CC3)n[nH]2)CC1 (stereo not given),1.87
5,COc1ccc(C=C2C(=O)c3ccccc3C2=O)cc1O,4.65
6,O=C(NCc1ccco1)c1ccccc1Br,2.5
7,COCCNC(=O)/C(C#N)=C/c1c(Oc2ccccc2Cl)nc2ccccn2c1=O,2.74
8,Cc1[nH]c2ccccc2c1/C=C1\C(=N)N2N=C(N3CCC(C)CC3)SC2=NC1=O,3.17
9,Cc1ccn2c(=O)c(C(=O)Nc3cccnc3)cnc2c1,10.8
10,Brc1ccc(/C=N/c2nc3ccccc3n2CCN2CCCCC2)cc1,2.07
11,Cc1ccc(S(=O)(=O)NCC2CCC(C(=O)NCC(C)c3ccccc3)CC2)cc1 (stereo not given),4.21
12,O=c1cc(-c2ccccc2)[nH]c2nc(C(F)(F)F)nn12,3.78
13,CCCCC(C(=O)N1CCCCC1)N1C(=O)c2ccccc2C1=O (stereo not given),1.93
14,C=CC[n+]1c(/C=C2\C=CC=CN2C)sc2ccccc21,13.8
15,Cc1cc(C)cc(-n2c(C)cc(/C=C3\C(=N)N4N=C(N5CCOCC5)SC4=NC3=O)c2C)c1,4.19
16,CCOC(=O)c1cnc(SC)nc1N,3.4
17,O=C(Cc1cn(Cc2cccc(Cl)c2)c2ccccc12)N1CCCC1,3.3
18,CC(C)NC(=O)C1(c2ccccc2)CCCC1,2.11
19,Cc1nn2c(-c3ccncc3)nnc2c2ccccc12,10.8
20,O=C(CCc1ccccc1)N1CCC(c2ccccc2)C1 (stereo not given),1.79

row,SMILES,maximum fold change
1,CCOC(=O)c1c(C)c(C(=O)N(CC)C2CCCCC2)c(C)n1C,2.31
2,CCOc1ccc(CCNC(=O)Cn2ccc3cc(S(=O)(=O)N4CCCC4)ccc32)cc1,3.07
3,COc1ccc(cc1)/C=CC(=O)NCC(=O)O,3.29
4,N#C/C(=Cc1c(Oc2ccc(c(c2)C)Cl)nc2n(c1=O)cccc2)/C(=O)N1CCCCC1,2.6
5,O=C1N=c2sc(nn2C(=N)/C/1=Cc1cccn1Cc1ccccc1F)N1CCCC1,4.06
6,CCOC(=O)c1cnc(SC)nc1NC(=O)CSCc1csc2c1CCCC2,3.61
7,COc1ccc(-c2nn(C)c3sc(C(=O)N4CCC(C#N)CC4)cc23)cc1OC,7.42
8,Cc1ccc(S(=O)(=O)NC(CC(=O)O)c2cccs2)cc1 (stereo not given),2.72
9,O=C(NCc1ccc2c(c1)OCO2)c1cc(-c2ccc(Cl)cc2)n[nH]1,3.13
10,N=C1NC(=O)/C(=C/c2cc(Br)ccc2OCc2ccccc2)S1,4.89
11,N#C/C(=Cc1c(Oc2ccc(cc2)Br)nc2n(c1=O)cccc2)/C(=O)N1CCOCC1,4.23
12,Cc1cccc(-c2nc3n(n2)C(c2ccccc2Cl)C2=C(CC(C)(C)CC2=O)N3)c1 (stereo not given),1.83
13,COc1ccc(-c2cn3c4ccccc4n(N)c3n2)cc1OC,3.73
14,N#C/C(=Cc1c(Oc2ccc(cc2)Br)nc2n(c1=O)cccc2)/C(=O)NC1CCCCC1,2.99
15,Cc1ccc(C)c(Cn2c(C)c(CNCc3ccc(Cl)cc3)c(C(=O)O)c2C)c1,2.54
16,CN(C)CCNC(=O)CCn1c(=O)c2cccn2c2cccnc21,3.34
17,CCO/C=N/c1oc(C)c(C)c1C#N,3.22
18,COc1cc(CNc2ncc(-c3ccccc3)n2C)cc(OC)c1OC,1.75
19,CC(C)COc1ccc(-c2nn(-c3ccccc3)cc2CO)cc1,3.19
20,CCC(C)NC(=O)Cn1cc(C=O)c2ccccc21 (stereo not given),4.38
